Consider 14 molecules from PubChem BioAssay (NCI).

Each structure is given as a SMILES string. “And” between values parts separate entries of the source, which are not always exact repeats. Identical values can stand only once. The panel holds about 83,000 compounds, 20% with a hit somewhere; the sample as a whole holds those more often.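 Note: values are percent growth. 100 is the growth of untreated cells, values between 100 and 0 indicate rising inhibition; between -100 and 0 indicates cell death.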 The source made the active and inactive calls. Rule for the calls: active = growth percent below 10; inactive = the rest.

In this assay the test system is MDA-MB-468 breast. Briefly: NCI-60 one-dose screen, 48 h (100 = growth as untreated, 0 = no growth, -100 = all killed). The note with it: 10 µM unless noted.
Turning to `CCOC(=O)C(C(C)=O)c1nc2sc3cc(Cl)c(Cl)cc3n2c(=O)c1C#N` (centres undefined), the growth is 89.5% (inactive).

`COc1ccc2cnc(N)c(C#Cc3cc(C(=O)Nc4ccc(CN5CCN(C)CC5)c(C(F)(F)F)c4)cnc3C)c2c1`: the growth was 91.2% (inactive).

As for `N#Cc1ncc(-c2ccc(F)c(F)c2F)c(NC2CCCCCC2)n1`, the growth is 86.1% (inactive).

For the molecule `N#CC1=C(N)Oc2c(ccc3ccccc23)C1c1ccccc1` (centres undefined), the growth is 23.1% (inactive).

With `CNC(=O)c1cn(C2CC2)c2cc(N3CCN(C(=O)c4cc(OC)c(OC)c(OC)c4)CC3)c(F)cc2c1=O`, the growth is 103% (inactive).

Take `Cc1nnc(NS(=O)(=O)c2ccc(N=Nc3ccc(N)nc3N)cc2)s1`: the growth is 120% (inactive) and 132% (inactive).

Regarding `O=C(COc1ccc(/C=C2\SC(=O)NC2=O)cc1)Nc1ccc(C(=O)/C=C/c2cc3ccccc3nc2Cl)cc1`, the growth is 20.6% (inactive).

With `CCCCCCCCCCCCC1C/C=C\CCCC(=O)O1` (centres undefined), the growth was 127% (inactive).

With `O=[N+]([O-])c1ccc(S(=O)Cc2ccccc2)c([N+](=O)[O-])c1` (centres undefined), the growth is -56% (active) and -64.1% (active).

As to `Cc1ccc(S(=O)(=O)N(C)CCCCCC(=O)O)cc1`, the growth was 108% (inactive).

As to `COc1cc(OC)c2sc(-c3ccc(-n4cncc4-c4ccc(OC)c(OC)c4)cc3)nc2c1`, the growth was 31% (inactive).

In the case of `O=[N+]([O-])c1cccc(C(F)(F)F)c1`, the growth was 101% (inactive).

Turning to `COc1cc(C2CC(=O)Nc3c2ccc2ccccc32)cc(Br)c1OC` (centres undefined), the growth was -34.3% (active).

As for `CCN1CCN(C(=O)[C@@]2(C)CC[C@]3(C)CC[C@]4(C)C(=CC(=O)[C@@H]5[C@@]6(C)CC[C@H](OC7C[C@@H](O)[C@@H](O)C(C)O7)C(C)(C)[C@@H]6CC[C@]54C)[C@@H]3C2)CC1` (some centres undefined), the growth is 16.9% (inactive).
